Source: PubChem BioAssay
AmpC no deterg – qHTS Inhibitors of AmpC Beta-Lactamase (assay without detergent). AmpC nitrocefin hydrolysis, absorbance 480 nm, 0.0001% Triton. Potency, µM (titrated, usually from 57.1 µM), for the others: top-dose activity change, negative = inhibition, actives largely listed as inhibitors. 0.52% of 330,000 active. AID 485341, 2010. P00811;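 note: plate controls were no compound for no effect and no enzyme for full effect; nearly all actives have a fitted effect of over 20% in size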
Target sequence (P00811 whole entry, looked up): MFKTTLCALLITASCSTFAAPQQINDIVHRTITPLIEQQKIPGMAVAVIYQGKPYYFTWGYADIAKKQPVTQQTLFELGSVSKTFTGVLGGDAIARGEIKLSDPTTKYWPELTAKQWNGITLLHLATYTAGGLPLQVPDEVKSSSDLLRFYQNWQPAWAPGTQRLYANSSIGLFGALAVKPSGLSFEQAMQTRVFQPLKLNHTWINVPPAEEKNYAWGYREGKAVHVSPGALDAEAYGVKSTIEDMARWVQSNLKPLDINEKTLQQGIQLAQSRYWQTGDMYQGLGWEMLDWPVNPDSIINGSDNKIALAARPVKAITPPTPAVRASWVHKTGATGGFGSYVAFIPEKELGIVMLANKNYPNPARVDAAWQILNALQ
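AmpC (5.3 nM in the dispensed reagent) in 20 mM phosphate pH 7.0 with 0.01% (detergent screen) or 0.0001% Triton X-100 was preincubated with compounds for 15 min at room temperature. Nitrocefin was then added from an 800 uM solution, and hydrolysis was followed at 480 nm.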
Sm TGR block – qHTS Assay for the Inhibitors of Schistosoma Mansoni Peroxiredoxins. Schistosoma mansoni thioredoxin glutathione reductase (TGR), Q962Y6. purified TGR, DTNB reduction, TNB absorbance 405 nm. Potency, µM (doses to about 114 µM), inactives show at the highest dose activity change, negative = inhibition, most hits filed as inhibitors. 3% of 360,000 active. AID 485364, 2010; note: nearly all actives have a fitted effect of over 60% in size
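First, TGR (20 nM dispensed) and NADPH were mixed with compound. Second, a 15 min room-temperature incubation followed. Third, further NADPH and then DTNB were added to start the reaction. Finally, TNB absorbance was monitored kinetically.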
AmpC detergent – qHTS Inhibitors of AmpC Beta-Lactamase (assay with detergent) | P00811 | AmpC hydrolysis of nitrocefin, absorbance 480 nm, 0.01% Triton | Potency, µM (series often up to 114 µM), for inactives: at the top dose activity change, negative = inhibition, actives largely listed as inhibitors | 0.041% of 370,000 active;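 note: 0% = no-compound wells and -100% = no-enzyme wells; nearly all actives have a fitted effect of over 25% in size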
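20 mM phosphate pH 7.0 + 0.01% (detergent screen) or 0.0001% Triton X-100; 5.3 nM AmpC reagent; cpd preinc 15 min RT; nitrocefin (800 uM stock) to start; A480 q20 s × 4 min; Activity was normalised to no-enzyme and no-compound control wells.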
Active calls of the source: *; [ ] = remark or other dose. In the library only some 3.3% were active in any assay of this set; here they are far more common. Calls come from the whole dose curve; as a rule, active = well fitted curve in the direction sought with a large enough effect; inconclusive = small, poorly fitted or top-dose-only effect, or another doubt; inactive = no such curve, though single readings can be large; an effect the other way counts as inactive or inconclusive. Unless noted, % is set by controls: 0 for no effect and ±100 for the full control effect; potency is the fitted concentration of half-maximal effect.

COc1cc(/C=C2/C(=O)ON=C2c2ccccc2)ccc1O was read as AmpC no deterg -29.9%, Sm TGR block 25.1µM* and AmpC detergent -3.0%.
Cc1cc(C)cc(NC(=O)N2CCC3(CC2)Oc2ccccc2C(=O)N3Cc2ccccc2F)c1 was read as Sm TGR block -0.6% and AmpC detergent 28.3%.
Cc1ccc(NC(=O)NCCOCCn2c(=O)oc3ccccc32)c(C)c1 was read as Sm TGR block 13.8% and AmpC detergent 3.1%.
`Cc1cc(S(=O)(=O)Nc2cc3c(cc2N2CCOCC2)n(C)c(=O)c(=O)n3C)ccc1F` gave Sm TGR block -33.0% and AmpC detergent 0.6%.
`CCOC(=O)Cn1c(=O)n(C2CCCCC2)c2nc(-c3ccc(C(C)C)cc3)nc(C(N)=O)c21` gave Sm TGR block -2.0% and AmpC detergent 1.3%.
Cc1oc(=O)c(NC(=O)c2cccc(Cl)c2)cc1C(=O)c1ccccc1 was read as AmpC no deterg -32.6%, Sm TGR block 4.47µM* and AmpC detergent -9.1%.
Screening COc1ccccc1-c1cc(C(F)(F)F)nc(S(=O)(=O)CCCC(=O)NC(C)C)n1 returned AmpC no deterg -9.3%, Sm TGR block -1.8% and AmpC detergent 1.9%.
CCOC(=O)N1CCN(S(=O)(=O)c2ccc(Cl)cc2)CC1 was read as AmpC no deterg -2.6%, Sm TGR block -10.9% and AmpC detergent -14.5%.
For O=[N+]([O-])c1ccc2c(c1)ncn2-c1ccccc1 the results were AmpC no deterg -33.0%, Sm TGR block 0.0% and AmpC detergent inconclusive.
`CC1(C)CC(=O)c2cc(-c3nc(-c4ccc(Cl)cc4)cs3)c(=O)n(-c3cccc(F)c3)c2C1` gave Sm TGR block -0.3% and AmpC detergent -8.2%.
For O=[N+]([O-])c1cc(C(F)(F)F)ccc1N1CCCNCC1 the results were AmpC no deterg 11.8%, Sm TGR block 28.2µM* and AmpC detergent -4.1%.
Screening COc1cc(NC(=O)c2nnn(CC(=O)Nc3cc(C)ccc3C)c2N)cc(OC)c1 returned Sm TGR block -1.7% and AmpC detergent 5.2%.
Screening CCc1cccc(C)c1NC(=O)c1cc(C)nc2c1c(C)nn2-c1cccc(Cl)c1C returned Sm TGR block 3.0% and AmpC detergent 2.7%.
O=C(CC1C(=O)NCCN1Cc1cccc(F)c1)NCCCN1CCCC1=O (stereo not drawn) was read as AmpC no deterg 29.3%, Sm TGR block 0.0% and AmpC detergent inconclusive.
For COC(=O)c1ccc(NC(=O)c2c(NCc3ccc(OC)c(OC)c3)sc3c2CCCC3)cc1 the results were Sm TGR block -31.6% and AmpC detergent 8.2%.
CCN(CC)c1ccc2c(c1)CCCN2 was read as AmpC no deterg -16.1%, Sm TGR block 5.01µM* and AmpC detergent -0.7%.
`O=S(=O)(NCC(O)COCc1ccco1)c1cccs1` (stereo not drawn) gave AmpC no deterg -1.2%, Sm TGR block 12.6µM* and AmpC detergent inconclusive.
For CC(C)(Sc1cc(C(C)(C)C)c(O)c(C(C)(C)C)c1)Sc1cc(C(C)(C)C)c(O)c(C(C)(C)C)c1 the results were AmpC no deterg inconclusive, Sm TGR block -2.7% and AmpC detergent -4.9%.
`O=C(c1ccc(-c2ccc([N+](=O)[O-])cc2)o1)N1CCCC(C(F)(F)F)C1` (stereo not drawn) gave AmpC no deterg 38.2%, Sm TGR block inconclusive and AmpC detergent -1.7%.
`Cc1c(/C(O)=C2/C(=O)C(=O)N(CCN3CCOCC3)C2c2ccccn2)cnn1-c1ccccc1` (stereo not drawn) gave AmpC no deterg 55.4%, Sm TGR block 22.4µM* and AmpC detergent -7.2%.
`Cc1ccc(NC(=O)CN2C(=O)S/C(=C/c3ccc(-c4cccc(C(=O)O)c4)o3)C2=O)cc1` gave AmpC no deterg -51.3% and AmpC detergent -2.2%.
`CCc1cc(C(c2ccccn2)N2CCN(C)CC2)c(NC(=O)c2ccccc2)s1` (stereo not drawn) gave AmpC no deterg 86.7%, Sm TGR block 11.2µM* and AmpC detergent inconclusive.
For Cc1ccc(/C=C2\SC(N3CCN(C(c4ccccc4)c4ccccc4)CC3)=NC2=O)o1 the results were AmpC no deterg -10.6%, Sm TGR block 35.5µM* and AmpC detergent -5.2%.
`O=C(CSc1nc2c(c(=O)[nH]1)CCCC2)Nc1ccc(Br)cc1` gave Sm TGR block 5.6% and AmpC detergent -1.8%.
For O=C(N/N=C/c1ccccc1Cl)c1cccc(F)c1 the results were AmpC no deterg -36.6%, Sm TGR block 11.8% and AmpC detergent inconclusive.
`Cc1sc2ncn(CC(=O)N3CCN(c4ccccc4)CC3)c(=O)c2c1S(=O)(=O)N1CCC(C)CC1` gave Sm TGR block -10.1% and AmpC detergent -7.3%.
COc1ccccc1/C=C/C(=O)OCC(=O)NCc1ccco1 was read as AmpC no deterg -14.9%, Sm TGR block 1.4% and AmpC detergent -2.3%.
`COc1ccc(N2CCN(C(=O)CN3C(=O)COc4ccc(S(=O)(=O)N5CCC(C)CC5)cc43)CC2)cc1` gave Sm TGR block -10.0% and AmpC detergent -2.5%.
`Cc1ccc(CNC(=O)C(=O)NCC(c2ccco2)S(=O)(=O)c2ccc(C)cc2)cc1` (stereo not drawn) gave Sm TGR block -23.1% and AmpC detergent -0.6%.
For CCn1c(=O)cc(OCC(=O)N(C)c2cc(Cl)ccc2C)c2ccccc21 the results were Sm TGR block -7.9% and AmpC detergent 16.9%.
Screening c1ccc(-n2c(SCc3nc(-c4cccs4)no3)nnc2-c2ccco2)cc1 returned AmpC no deterg -5.8%, Sm TGR block 44.7µM* and AmpC detergent -11.2%.
For CCn1c(C(=O)Nc2cc(C)cc(C)c2)cc2sc(Cl)cc21 the results were Sm TGR block 0.5% and AmpC detergent 0.6%.
COc1ccc(Br)c2c1-c1nc(NC(=O)c3ccc(F)cc3)sc1C2 was read as Sm TGR block -14.6% and AmpC detergent -4.5%.
Screening CCn1ccc(C(=O)NC2C(=O)N3C(C(=O)O)=C(C)CSC23)n1 (stereo not drawn) returned AmpC no deterg -6.2%, Sm TGR block 4.1% and AmpC detergent -6.2%.
`CNC(=S)Nc1ccc([N+](=O)[O-])cc1C` gave AmpC no deterg -22.3%, Sm TGR block 10µM* and AmpC detergent -0.3%.
`CCOc1ccc2c(c1)nc(SCC(=O)c1ccc(Br)s1)n2C` gave AmpC no deterg -29.5%, Sm TGR block 35.5µM* and AmpC detergent -6.9%.
COc1cccc(NC(=O)C(C)(C)C)c1 was read as AmpC no deterg -23.7%, Sm TGR block -24.6% and AmpC detergent inconclusive.
For Cc1cc(C(=O)CCl)c(C)n1CCc1ccc(Cl)cc1 the results were AmpC no deterg -2.4%[2.29 µM], Sm TGR block 7.94µM* and AmpC detergent -2.5%.
